Each structure is given as a SMILES string. Results filed as inconclusive are left out. A number with no mark means an inactive call. Active and inactive are the calls of the source. Calls come from the whole dose curve; as a rule, active = well fitted activation curve with a large enough effect; inconclusive = small, poorly fitted or top-dose-only effect; inactive = no such curve, though single readings can be large or run the other way.
Potency is the fitted concentration of half-maximal effect.

This assay can be described thus: qHTS Assay for Identifying a Potential Treatment of Ataxia-Telangiectasia: Hit Validation. For activity change, positive = activation: 0% is about no effect.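 Note: phospho-KAP1 level by AlphaLISA as a proxy for ATM-like kinase activity.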 Conditions: Ataxia-telangiectasia cell-based hit validation qHTS, in ATM-null A-T patient fibroblasts; series mostly up to 76.9 µM; activity change, positive = activation: at the top concentration. In outline:
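KAP-1 phosphorylation was read by AlphaLISA as a measure of ATM-like activity in ATM-null F2112 fibroblasts. Compounds spanned up to 76.7 uM final, with 60 min exposure at 37C and a 6 hr detection incubation at 25C.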
With `Brc1c(C[n+]2ccccc2)nc2ccccn12`, the “activity change, positive = activation” value is 39.5%.
Same read-out and setting: then `CCOC(=O)C1CCN(C(=O)c2cc3cc(Cl)ccc3[nH]2)CC1`, with 2.08%.
`O=C1C(Cl)=C(Nc2ccccc2)C(=O)c2ccccc21`: the Potency was 16.4 µM (active).
For the compound `C=C(C)n1c(=O)n(Cc2ccccc2C)c2ccccc21`, the “activity change, positive = activation” value is 12.2%.
Same read-out and setting: then `O=C1CN(C(=O)NCC(=O)N[C@H](C(=O)O)c2ccccc2)c2ccccc2N1`, with -3.5%.
`O=C(c1ccc(F)cc1)c1ccc(N2CCCCC2)cc1`: the Potency is 29.2 µM (active).
In the case of `CC(=O)Nc1ccc(NC2=CC(=O)c3ccccc3C2=O)cc1`, the “activity change, positive = activation” value was -33%.
As to `CCS(=O)(=O)c1ccc(C(=O)Nc2ccccc2)c(Cl)c1Cl`, the Potency was 29.2 µM (active).
`O=C(CCCC(=O)N1CCCC1)N1CCCC1`: the “activity change, positive = activation” value was 8.68%.
Same read-out and setting: for `O=C(C(c1ccccc1)c1ccccc1)N1CC[C@@]2(O)CCCC[C@H]2C1` the value was 4.02%.
Still for that read-out and setting: then `Cc1ccc(OC(=O)c2cc(C)nn2C(C)(C)C)cc1`, with 12.9%.
Take `COCCNC(=O)c1c(N)n(-c2cccc(C)c2)c2nc3ccccc3nc12`: the Potency is 41.2 µM (active).
The same measure, in the same setting: for `Cc1cc(C)n2nc(C(=O)OCCOc3ccc(F)cc3)nc2n1` the value was 58.2 µM (active).
As for `COc1ccc2nc(C)cc(Nc3ccc(C(=O)O)cc3)c2c1`, the “activity change, positive = activation” value was 2.43%.
The same measure, in the same setting: for `NC(=O)c1cc2ccccc2o/c1=N/NC(=O)c1cccc(F)c1` the value was 25.9%; for `CCOc1ccc(NC2=CC(=O)CCC2)cc1`, 17.7%.
Same read-out and setting: for `C[C@@H]1Cc2c(O)c(O)cc(O)c2C(=O)O1` the value was -17.1%; for `CCOc1cccc(C(=O)Nc2ccccc2N2CCN(C(=O)C(C)C)CC2)c1`, -3.12%.
On to `COc1cc(CCC(=O)OCC(=O)N2CCc3ccccc32)cc(OC)c1OC`, for which the “activity change, positive = activation” value was -8.74%.
Turning to `COc1ccccc1S(=O)(=O)Nc1ccc(-c2nnc3n2CCCCC3)cc1`, the “activity change, positive = activation” value was 2.78%.
On the same count and under the same terms, for `COc1ccc(NC(=O)C2CC2)cc1OC1CCCC1` the value was -1.74%; for `Cc1ccccc1OCC(=O)Nc1cccc(C(=O)O)c1`, 2.41%.
With `O=C(Nc1ccccc1Oc1ccccc1)c1cccs1`, the Potency was 41.2 µM (active).
Regarding `O=C1NC(NS(=O)(=O)c2ccc(Cl)cc2)(C(F)(F)F)C(=O)N1CCc1ccccc1` (configuration not stated), the “activity change, positive = activation” value was 17.5%.
Same read-out and setting: for `CCOC(=O)N1CCN(c2nc(N(c3ccccc3)c3ccccc3)nc(-n3ccnc3)n2)CC1` the value was 28%.
As for `Cc1ccc(NC(=O)CSc2nnc([C@H](C)NC(=O)OC(C)(C)C)o2)c(C)c1`, the Potency is 26 µM (active).
`COc1ccccc1[C@H]1C(c2cccc(Cl)c2)=NN(c2ccccc2)[C@@H]1CO`: the “activity change, positive = activation” value was -7.64%.
Same read-out and setting: then `Cn1cc(/C=N/NC(N)=S)c2ccccc21`, with -7.64%.
As to `CC(C)c1ccc(C(C(=O)NC2CCCCC2)N(C(=O)c2ccccn2)c2cccnc2)cc1` (configuration not stated), the “activity change, positive = activation” value was 16%.
On the same count and under the same terms, then `CCC(=O)c1ccc2c(c1)OCCO2`, with 14.3%.
In the case of `O=C(c1cccc(F)c1)N1CCCC(C(=O)N2CCCCCC2)C1` (configuration not stated), the Potency was 29.2 µM (active).
For `Cc1cc2nc3ccc(=[N+](C)C)cc-3sc2cc1N`, the “activity change, positive = activation” value was -16.1%.
Turning to `CNC(=O)c1ccc(-c2cc3onc(-c4ccccc4)c3c(=O)n2C)cc1`, the “activity change, positive = activation” value is 15.7%.
Still for that read-out and setting: for `COC(=O)c1cccc2c1-c1ccccc1/C2=N\NC(N)=O` the value was 14.2%.
Same read-out and setting: for `N#C/C(=C/c1ccc(F)cc1)C(N)=S` the value was 21.9%.
Same read-out and setting: for `O=C(O)CCC(=O)NN1C(=O)c2ccccc2NC1c1ccco1` (configuration not stated) the value was 11.2%; for `CCn1c(N2CCN(CC(=O)c3c[nH]c4ccccc34)CC2)nc2c1c(=O)[nH]c(=O)n2C`, 37.8%.

These data come from PubChem BioAssay AID493192 (National Center for Advancing Translational Sciences (NCATS), 2011).
